In PubChem BioAssay (NCI):
This is part of a sample that, as a whole, favours compounds with a hit. Of some 79,000 tested, about 15% had one in any assay. Active and inactive are the calls of the source. Rule as the data show it: active = growth inhibition above about 70%; inactive = the rest.

Experiments:
[1] = NCI Yeast Anticancer Drug Screen. Data for the rad52 strain (AID 147);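 also: 0% = growth of vehicle-treated control cultures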; settings: S. cerevisiae rad52 mutant growth inhibition, stronger effect = higher value
Summary of the method: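 Here a repair-compromised yeast strain receives each compound; its growth is then quantified and normalised to vehicle-only controls.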

[2] = NCI Yeast Anticancer Drug Screen. Data for the wt1 strain (AID 149);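 also: 0% = growth of vehicle-treated wt1 cultures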; settings: S. cerevisiae wt1 strain (SPY 50644) growth inhibition, stronger effect = higher value
Summary of the method: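 Using yeast strain wt1, compound-induced growth inhibition was determined against vehicle-treated cultures.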

[3] = NCI Yeast Anticancer Drug Screen. Data for the rad50EPP+ strain (AID 151);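 also: 0% = growth of vehicle-treated control cultures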; settings: S. cerevisiae rad50 mutant strain, stronger effect = higher value
Summary of the method: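 Read-out is yeast growth inhibition relative to vehicle; cells used were the rad50EPP+ strain.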

[4] = NCI Yeast Anticancer Drug Screen. Data for the mgt1 strain (AID 153); settings: S. cerevisiae mgt1 mutant growth inhibition, stronger effect = higher value
Summary of the method: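 Measured: inhibition of mgt1 yeast growth by compound, normalized to vehicle-treated cultures.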

[5] = NCI Yeast Anticancer Drug Screen. Data for the rad50 strain (AID 155);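 also: 0% = growth of vehicle-only cultures of the same strain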; settings: S. cerevisiae rad50 strain growth inhibition, stronger effect = higher value
Summary of the method: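 Relative growth inhibition (compound vs vehicle) was measured in yeast with a defined repair-gene alteration.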

[6] = NCI Yeast Anticancer Drug Screen. Data for the mec2-1 strain (AID 157); settings: S. cerevisiae mec2-1 strain, stronger effect = higher value
Summary of the method: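 Using mec2-1 yeast: add compound, measure growth, express inhibition versus vehicle-treated cultures.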

[7] = NCI Yeast Anticancer Drug Screen. Data for the rad14 strain (AID 159);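 also: 0% = growth of vehicle-treated control cultures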; settings: S. cerevisiae rad14 strain growth inhibition, stronger effect = higher value
Summary of the method: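 Screen for anticancer potential: a yeast strain altered in DNA damage repair is grown with compound, and reduced growth is quantified against vehicle controls.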

[8] = NCI Yeast Anticancer Drug Screen. Data for the sgs1 mgt1 strain (AID 161);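 also: 0% = growth of cultures given vehicle only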; settings: S. cerevisiae sgs1 mgt1 strain, stronger effect = higher value
Summary of the method: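 Yeast cells carrying a defined DNA-repair defect were exposed to test compounds. Growth inhibition was measured relative to vehicle-treated controls.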

[9] = NCI Yeast Anticancer Drug Screen. Data for the cln2 rad14 strain (AID 165);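 also: 0% = growth equal to vehicle treated cultures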; settings: S. cerevisiae cln2 rad14 strain, stronger effect = higher value
Summary of the method: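 Yeast strain cln2 rad14, bearing defects in cell cycle control and DNA repair, serves as the test system; values reflect growth inhibition compared with vehicle.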

[10] = NCI Yeast Anticancer Drug Screen. Data for the bub3 strain (AID 167); settings: S. cerevisiae bub3 mutant strain, stronger effect = higher value
Summary of the method: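 Screening used yeast with an engineered genetic alteration affecting cell cycle control. Compound-exposed cultures were compared with vehicle cultures, and reduced growth was taken as inhibition.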

[11] = NCI Yeast Anticancer Drug Screen. Data for the wt2 strain (AID 169);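 also: 0% = growth of vehicle-treated yeast cultures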; settings: S. cerevisiae wt2 strain growth inhibition, stronger effect = higher value
Summary of the method: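 Treated yeast vs. vehicle-treated yeast: growth inhibition determined.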

[12] = NCI Yeast Anticancer Drug Screen. Data for the sgs1 strain (AID 173);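 also: 0% = growth of vehicle-only control cultures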; settings: S. cerevisiae sgs1 mutant, stronger effect = higher value
Summary of the method: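 A genetically defined yeast mutant is incubated with the test compound, and its growth is compared to that of the same strain given vehicle.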

[13] = NCI Yeast Anticancer Drug Screen. Data for the mlh1 rad18 strain (AID 175); settings: S. cerevisiae mlh1 rad18 strain growth inhibition, stronger effect = higher value
Summary of the method: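 Steps: expose repair-defective yeast to compound; measure growth; express inhibition against vehicle-treated controls.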

[14] = NCI Yeast Anticancer Drug Screen. Data for the rad18 strain (AID 177); settings: S. cerevisiae rad18 mutant growth inhibition, stronger effect = higher value
Summary of the method: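 Measured value is growth inhibition of a yeast strain bearing a DNA repair alteration, referenced to vehicle-treated cells.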

[15] = NCI Yeast Anticancer Drug Screen. Data for the CLN2oe strain (AID 163);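 also: 0% = growth of vehicle-only control cultures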; settings: S. cerevisiae CLN2oe strain, stronger effect = higher value
Summary of the method: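 Whole-cell yeast growth assay. A strain engineered for altered cell-cycle control received compound, and inhibition relative to vehicle-treated cultures was recorded.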

[16] = NCI Yeast Anticancer Drug Screen. Data for the mlh1 strain (AID 171);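 also: 0% = growth of vehicle-treated control cultures of the same strain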; settings: S. cerevisiae mlh1 strain growth inhibition, stronger effect = higher value
Summary of the method: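 A yeast strain with a defined genetic lesion serves as the test organism. Cultures receive compound or vehicle, and growth is measured.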

[17] = at 5.0 µM (retest, dose inferred, filed as 0.5)
[18] = at 50.0 µM (retest, dose inferred, filed as 5.0)

Measured: growth inhibition

O=C1CSC(c2ccccc2)N1c1ccc(-c2ccc(-n3c(-c4ccccc4)nc4ccccc4c3=O)cc2)cc1 (stereo unspecified)
active: [8]; at 50.0 µM 91.1% | [10]; [18] 77% | [10]; at 50.0 µM 82.3% | [13]; [18] 83% | [13]; at 50.0 µM 82.7%
inactive: [1]; at 1.2 µM 0% | [1]; at 3.7 µM 1% | [1]; at 11.0 µM 3% | [1]; at 33.0 µM 6% | [1]; at 100.0 µM 38% | [2]; at 1.2 µM -2% | [2]; at 3.7 µM 0% | [2]; at 11.0 µM -2% | [2]; at 33.0 µM -19% | [2]; at 100.0 µM -7% | [3]; at 1.2 µM 3% | [3]; at 3.7 µM 9% | [3]; at 11.0 µM 15% | [3]; at 33.0 µM 20% | [3]; at 100.0 µM 24% | [4]; at 1.2 µM 0% | [4]; at 3.7 µM 1% | [4]; at 11.0 µM 0% | [4]; at 33.0 µM 22% | [4]; at 100.0 µM 64% | [5]; at 1.2 µM 0% | [5]; at 3.7 µM 1% | [5]; [17] -2% | [5]; at 11.0 µM 2% | [5]; at 33.0 µM 13% | [5]; [18] 44% | [5]; at 50.0 µM 57.1% | [5]; at 100.0 µM 43% | [6]; at 1.2 µM 0% | [6]; at 3.7 µM -1% | [6]; [17] -1% | [6]; at 11.0 µM 2% | [6]; at 33.0 µM 4% | [6]; [18] 27% | [6]; at 50.0 µM 30.7% | [6]; at 100.0 µM 40% | [7]; at 1.2 µM 1% | [7]; at 3.7 µM 7% | [7]; at 11.0 µM 14% | [7]; at 33.0 µM 36% | [7]; at 100.0 µM 44% | [8]; [17] 6% | [8]; [18] 45% | [9]; [17] 40% | [9]; [18] -1% | [9]; at 50.0 µM 36% | [10]; at 1.2 µM 2% | [10]; at 3.7 µM 5% | [10]; [17] 3% | [10]; at 11.0 µM 12% | [10]; at 33.0 µM 23% | [10]; at 100.0 µM 59% | [11]; at 1.2 µM 0% | [11]; at 3.7 µM -3% | [11]; at 11.0 µM -2% | [11]; at 33.0 µM 7% | [11]; at 100.0 µM 28% | [12]; at 1.2 µM 1% | [12]; at 3.7 µM 1% | [12]; at 11.0 µM 6% | [12]; at 33.0 µM 23% | [12]; at 100.0 µM 46% | [13]; [17] -20% | [14]; at 1.2 µM -1% | [14]; at 3.7 µM 2% | [14]; at 11.0 µM 8% | [14]; at 33.0 µM 15% | [14]; at 100.0 µM 20%

Cn1c(-c2ccc(/C=N\N3CCN(/N=C/c4ccc(-c5c[n+]6ccsc6n5C)cc4)CC3)cc2)c[n+]2ccsc12
inactive: [1]; at 1.2 µM 14% | [1]; at 3.7 µM 19% | [1]; at 11.0 µM 20% | [1]; at 33.0 µM 16% | [2]; at 1.2 µM 5% | [2]; at 3.7 µM 18% | [2]; at 11.0 µM 14% | [2]; at 33.0 µM 17% | [3]; at 1.2 µM 30% | [3]; at 3.7 µM 51% | [3]; at 11.0 µM 49% | [3]; at 33.0 µM 59% | [4]; at 1.2 µM 17% | [4]; at 3.7 µM 27% | [4]; at 11.0 µM 25% | [4]; at 33.0 µM 25% | [4]; at 100.0 µM 69% | [5]; at 1.2 µM 21% | [5]; at 3.7 µM 33% | [5]; [17] 12% | [5]; at 11.0 µM 21% | [5]; at 33.0 µM 11% | [5]; [18] 29% | [5]; at 50.0 µM 18% | [6]; at 1.2 µM 50% | [6]; at 3.7 µM 51% | [6]; [17] 14% | [6]; at 11.0 µM 57% | [6]; at 33.0 µM 41% | [6]; [18] 53% | [6]; at 50.0 µM 30.4% | [8]; [17] 18% | [8]; [18] 58% | [8]; at 50.0 µM 25.1% | [15]; at 1.2 µM 40% | [15]; at 3.7 µM 48% | [15]; at 11.0 µM 49% | [15]; at 33.0 µM 52% | [9]; [17] 18% | [9]; [18] 18% | [10]; at 1.2 µM 17% | [10]; at 3.7 µM 26% | [10]; [17] 17% | [10]; at 11.0 µM 25% | [10]; at 33.0 µM 40% | [10]; [18] 35% | [10]; at 50.0 µM 16.4% | [11]; at 1.2 µM -43% | [11]; at 3.7 µM -40% | [11]; at 11.0 µM -31% | [11]; at 33.0 µM 0% | [16]; at 1.2 µM 33% | [16]; at 3.7 µM 32% | [16]; at 11.0 µM 19% | [16]; at 33.0 µM 47% | [12]; at 1.2 µM 29% | [12]; at 3.7 µM 32% | [12]; at 11.0 µM 32% | [12]; at 33.0 µM 46% | [13]; [17] 34% | [13]; at 50.0 µM -10.8% | [14]; at 1.2 µM 19% | [14]; at 3.7 µM 34% | [14]; at 11.0 µM 24% | [14]; at 33.0 µM 62%
active: [1]; at 100.0 µM 75% | [2]; at 100.0 µM 71% | [3]; at 100.0 µM 78% | [5]; at 100.0 µM 76% | [6]; at 100.0 µM 82% | [15]; at 100.0 µM 76% | [9]; at 50.0 µM 70.5% | [10]; at 100.0 µM 78% | [11]; at 100.0 µM 90% | [16]; at 100.0 µM 74% | [12]; at 100.0 µM 88% | [13]; [18] 73% | [14]; at 100.0 µM 89%
